Test results taken from PubChem BioAssay AID1948 (National Center for Advancing Translational Sciences (NCATS), 2009).
The whole screen tested about 110,000 compounds, of which about 20 (0.02%) were called active. Entries that show only a call come without a potency. Another 2% or so got no clear call; they are omitted. Calls follow the shape of the dose curve; as a rule, active = well fitted activation curve with a large enough effect; inconclusive = small, poorly fitted or top-dose-only effect; inactive = no such curve, though single readings can be large or run the other way. For the sample, actives were picked, then their nearest neighbours and some compounds at random.

Experiment: qHTS Assay for Compounds that Induce Erasure of Genomic Imprints
Conditions: mouse ES Peg3-LacZ reporter, beta-gal luminescence, 40 h; series mostly up to 10.9 µM
Description: qHTS Assay for Compounds that Induce Erasure of Genomic Imprints NIH Chemical Genomics Center [NCGC] NIH Molecular Libraries Screening Centers Network [MLSCN] Assay Submitter (PI): JEFFRIES, SEAN, NCGC, University of Cambridge NCGC Peg3 Imprinting Assay Overview Genomic imprinting is the epigenetic process whereby genes are expressed in a parent of origin fashion. […] Unlike some forms of epigenetic silencing that can be overcome by overexpression of transcription factors, genomic imprinting stably represses the expression of one allele despite potentially high levels of expression from the other allele. […] During mouse embryonic day 11.5 imprints are erased in PGCs so that sex specific imprints can be reestablished during gametogenesis. Embryonic germ (EG) cells can be derived from developing PGCs at embryonic day 11.5 and these cells often lack genomic imprints. […] Embryonic stem (ES) cells are a cell type similar to EG cells in phenotype and transcriptional profile, yet ES cells maintain genomic imprints. This similarity between ES and EG cells prompted us to use ES cells to look for factors which could induce imprint erasure. To investigate the stability of genomic imprinting, ES cells were derived from mice with an insertion of a LacZ-Neomycin reporter construct in the Peg3 locus. Peg3 is an imprinted locus where gene expression is restricted to the paternal allele. […] Using LacZ expression we are able to monitor the state of the Peg3 imprint. In order to dissect the mechanisms involved in imprint erasure using a forward chemical genetics approach we developed a cell based phenotype assay using an endogenous silence imprinted locus. This assay utilizes maternally inherited Peg3LacZ-Neo ES cells by monitoring the LacZ expression from the normally silent Peg3 allele. To facilitate screening, high-density feeder-free ES cell culture has been optimized so that ES cells can be grown in 1536 for over four days without feeding or washes. The assay uses a luminescence based read out for LacZ activity and is a homogenous assay optimal for HTS.
NCGC Peg3 Imprinting Assay Protocol Summary ES cell lines were derived from blastocysts taken from Peg3LacZ-Neo x129 matings. Lines were sexed and genotyped for the Peg3LacZ-Neo allele. Female cells carrying the reporter allele were used in this study. Cells were derived on a layer of mouse embryonic fibroblasts and passaged multiple times before switching to feeder free culture. Cells were maintained feeder free on gelatin coated dishes in DMEM/F12 media supplemented with 15% FBS, 2mM L-glutamine, 100 units/ml penicillin, 100ug/ml streptomycin, 0.1mM MEM nonessential amino acids, 1mM sodium pyruvate, 0.1% sodium bicarbonate, 0.1mM 2-Mercaptoethanol, and 400 units/ml leukemia inhibitory factor (LIF) at 37C with 5% CO2. The assay was performed in 1536-well format. A single luminescence read was taken at the end of the assay and the data was normalized by plate to internal negative controls. Maximum efficacy and AC50 values were calculated from dose-response data using the standard Hill equation. 1536 well plates were filled with 0.5ul of 0.1% gelatin per well, spun down and incubated for at least 30 min at 37C. The ES cells were then trypsini Peg3 1536-well assay protocol: (1)Plate 0.5ul/well 0.1% gelatin in white tissue culture treated 1536-well plates, spin and incubate at 37C for at least 30 min. (2)Add 5ul/well (300 cells) of ES cell suspension from freshly trypsinized cells and incubate at 37C, 5% CO2 for 40 hours. (3)Add 5ul/well of freshly prepared BetaGlo solution and incubate at room temperature for 5 minutes. (4)Read luminescence on the ViewLux plate reader. Keywords Genomic Imprinting, Germ Cells, Embryonic Stem Cell, DNA Methylation, Peg3, qHTS, NIH roadmap, NCGC
Potency is read from the fitted curve at half-maximal effect.

Row | SMILES | Potency
1 | COc1ccc(OC)c(CNC(=O)CN2C(=O)CCn3nc(-c4cn(C)c5ccccc45)cc32)c1 | inactive
2 | Cc1nc2cnc(Nc3ccccc3)nc2n(Cc2ccc(F)cc2)c1=O | 3.16 µM (active)
3 | O=c1cnc2cnc(Nc3ccccc3)nc2n1Cc1ccc(F)cc1 | inactive
4 | CCOc1ccccc1NC(=O)Cn1c(=O)n(-c2cccc(C)c2)c(=O)c2c1c1cc(OC)ccc1n2C | inactive
5 | Cc1ccc(S(=O)(=O)N(CC(=O)Nc2ccc(Cl)cc2Cl)c2ccccc2C)cc1 | inactive
6 | CC1CCC2(CC1)N=C(c1ccccc1)C(=O)N2CC(=O)Nc1ccc(F)c(Cl)c1 (configuration not stated) | inactive
7 | CCc1nn(CC(=O)N2CCN(c3ccc(Cl)cc3)CC2)c(=O)c2cc3occc3n12 | inactive
8 | Cn1nnnc1SCCCNCc1cccc(OCc2ccc(Cl)cc2)c1 | inactive
9 | Fc1ccccc1Oc1ncnc2c1oc1ccccc12 | inactive
10 | CCOc1ccc(OCC)c(NC(=O)c2c(C)nn(-c3ccccc3)c2-n2cccc2)c1 | inactive
11 | Cc1ccc(CCNC(=O)c2nnc(Cc3cccc(F)c3)o2)cc1 | inactive
12 | COc1ccccc1-n1c(-c2ccc(C)cc2)cn2c3c(=O)n(C)c(=O)n(C)c3nc12 | inactive
13 | Cc1nc2cnc(Nc3ccccc3)nc2n(C[C@H]2CCCO2)c1=O | inactive
14 | COc1ccc(OC)c(NC(=O)/C=C/c2ccc(C)o2)c1 | inactive
15 | COc1ccccc1CNC(=O)NCc1noc2ccc(C)cc12 | inactive
16 | Cc1ccc(C)c(N2CCN(C(c3ccccc3)c3nnc(-c4ccccc4)o3)CC2)c1 (configuration not stated) | inactive
17 | O=S(=O)(c1ccc2nc(N3CCN(c4cccc(Cl)c4)CC3)ccc2c1)N1CCCCC1 | inactive
18 | CC(Sc1oc(-c2ccco2)nc1S(=O)(=O)c1ccc(Br)cc1)c1ccccc1 (configuration not stated) | inactive
19 | Cc1ccccc1NC(=O)Cn1c(=O)n(CC2CCC(C(=O)NCCc3ccccc3)CC2)c(=O)c2ccccc21 (configuration not stated) | inactive
20 | CC(=O)[C@H](C(c1ccccc1)N1CCOCC1)N1CCOCC1 (some centres not stated) | inactive
21 | COC(=O)c1cnc(N2CCN(c3ccccc3OC)CC2)c2ccccc12 | inactive
22 | CCOC(=O)c1c(N)n(-c2cccc(C)c2C)c2nc3ccccc3nc12 | inactive
23 | O=C(C1CCC(Cn2c(=O)c3sccc3n(Cc3ccccc3F)c2=O)CC1)N1CCCCC1 (configuration not stated) | inactive
24 | Cc1c(Cl)cccc1NC(=O)C(=O)NCCc1csc2nc(-c3ccccc3F)nn12 | inactive
25 | CC(C)S(=O)(=O)c1oc(-c2ccc(F)cc2)nc1S(=O)(=O)c1ccc(F)cc1 | inactive

Row | SMILES | Potency
26 | Cc1nc2ccn(Cc3cccnc3)c(=O)c2cc1C(=O)N1CCN(c2ccccc2F)CC1 | inactive
27 | CCOc1ccc(NC(=O)c2cc(S(=O)(=O)N3CCCC3)c[nH]2)cc1 | inactive
28 | COc1ccc(S(=O)(=O)NCCSc2nnnn2-c2ccccc2)cc1 | inactive
29 | CCc1nn(CC(=O)NCC(C)c2ccccc2)c(=O)c2cc3occc3n12 (configuration not stated) | inactive
30 | Cc1cc(NC(=O)c2cccc(Cl)c2)ccc1-c1cc2ccccc2oc1=O | inactive
31 | COc1ccc(-c2nc3ccccc3o2)cc1NC(=O)c1cc([N+](=O)[O-])ccc1N1CCOCC1 | inactive
32 | COc1ccc(NC(=O)CSc2nnc(-c3nnn(-c4ccc(F)cc4)c3C)o2)cc1 | inactive
33 | C#CC(C)(CC)NC(=O)Cn1nnc(-c2ccc(OCc3c(F)cccc3Cl)cc2)n1 (configuration not stated) | inactive
34 | COc1cc(C(=O)Nc2ccc(OCc3cc(=O)n4ccc(C)cc4n3)cc2)cc(OC)c1OC | inactive
35 | COc1ccc(Cl)cc1S(=O)(=O)N1CCC(c2ccncc2)CC1 | inactive
36 | COc1ccc(Cl)cc1NC(=O)CSc1nc(-c2cccs2)cc(C(F)(F)F)n1 | inactive
37 | CCN(c1ccc(Cl)cc1)S(=O)(=O)c1nnc(NC(=O)c2ccco2)s1 | inactive
38 | CCC(=O)N1CCc2cc(Br)cc(S(=O)(=O)CCC(=O)NCCc3ccc(OC)c(OC)c3)c21 | inactive
39 | CCOC(=O)c1ccc(-c2ccc(/C=C(\C#N)C(=O)Nc3ccc(OCC)cc3)o2)cc1 | inactive
40 | CCOc1ccccc1NC(=O)CCn1cnnn1 | inactive
41 | Cc1ccc2nc(COc3ccccc3NC(=O)Nc3ccc(F)c(Cl)c3)cc(=O)n2c1 | inactive
42 | Cc1cccc(C(C)C)c1NC(=O)C(NS(=O)(=O)c1cccc2nsnc12)c1ccccc1 (configuration not stated) | inactive
43 | CCSc1nnc2c(n1)OC(c1ccc(OCC(=O)O)cc1)Nc1ccccc1-2 (configuration not stated) | inactive
44 | CCCOc1ccc(NC(=O)CC2C(=O)N(c3ccccc3)C(=O)N2Cc2ccco2)cc1 (configuration not stated) | inactive
45 | COc1cc(OC)c(NC(=O)N2CC3CCCN3c3ccccc32)cc1Cl (configuration not stated) | inactive
46 | Cc1ccc(-c2cn3c(n2)sc2cc(C(=O)NCc4cccs4)ccc23)c(C)c1 | inactive
47 | CC(=O)c1c(C)n(S(=O)(=O)c2ccc(Cl)cc2)c2ccc(NS(=O)(=O)c3ccc(Cl)cc3)cc12 | inactive
48 | COc1ccccc1NC(=O)c1oc2ccccc2c1NC(=O)COc1ccccc1OC | inactive
49 | COc1ccc(CCn2cc3c(c2-c2ccc(Br)cc2)c(=O)n(C)c(=O)n3C)cc1OC | inactive
50 | COc1ccc2c(c1)C=C(C(=O)NCc1cc(Br)ccc1OC)CO2 | inactive

Row | SMILES | Potency
51 | CCCCN(C)c1nnc(NC(=O)Nc2ccc(Br)c(C)c2)s1 | inactive
52 | Cc1c(C(=O)NCc2ccccc2Br)oc2ccc3c(c12)C(=O)CC(C)(C)O3 | inactive
53 | O=C(c1cccs1)c1cn(CCOc2ccc(Cl)cc2)c2ccccc12 | inactive
54 | Cc1cc2c(cc1C)C(c1cccc(OC(C)C)c1)CC(=O)N2 (configuration not stated) | inactive
55 | CCCNc1ncnc2c1c(-c1ccccc1)cn2-c1ccc(OCC)cc1 | inactive
56 | Cc1cc(Cl)ccc1OCC(=O)N(Cc1ccc(N(C)C)cc1)C1CCS(=O)(=O)C1 (configuration not stated) | inactive
57 | CCc1cccc(NC(=O)CSc2nccn2C)c1 | inactive
58 | Cc1ccccc1C(=O)Nc1sc2c(c1C(=O)N1CCC(C)CC1)CCCC2 | inactive
59 | CCSc1ncc(Cl)c(C(=O)Nc2c(C(=O)c3ccccc3)oc3ccccc23)n1 | inactive
60 | CCOc1ccccc1NC(=O)CCS(=O)(=O)c1cccc2nsnc12 | inactive
61 | Cc1c(Cl)cccc1NC(=O)CCS(=O)(=O)c1ccc2c(c1)oc(=O)n2C | inactive
62 | CCOc1ccc(CNC(=O)c2ccc(CS(=O)c3ccccc3)o2)cc1 (configuration not stated) | inactive
63 | Cc1ccc(C(=O)COC(=O)C(Cc2c[nH]c3ccccc23)NC(=O)c2ccc(Br)cc2)cc1 (configuration not stated) | inactive
64 | CCc1nn(CC(=O)Nc2cccc(C)c2C)c(=O)c2cc3sccc3n12 | inactive
65 | CC(=O)OC1=C(C(C)=O)N(Cc2ccccc2)S(=O)(=O)c2ccccc21 | inactive
66 | CSc1nc(=O)c2c(n1C)NC(=O)CC2c1ccccc1OC(C)C (configuration not stated) | inactive
67 | CCC(=O)N1CCc2cc(S(=O)(=O)NC(C(=O)Nc3ccc(C(C)=O)cc3)C(C)C)ccc21 (configuration not stated) | inactive
68 | CCCCNC(=O)CSc1nc2cc3c(cc2c(=O)n1CCCCCC(=O)NCc1ccc2c(c1)OCO2)OCO3 | inactive
69 | COc1ccc(OC)c(NC(=O)CN2CCCN(Cc3cc(C)ccc3C)S2(=O)=O)c1 | inactive
70 | Cc1c(-c2nsc(NC(=O)c3cccc(Cl)c3)n2)nnn1-c1ccccc1C(F)(F)F | inactive
71 | CCN1CCc2nc3sc(C(=O)Nc4ccccc4OC(F)(F)F)c(N)c3cc2C1 | inactive
72 | O=C(NCCc1ccc(Cl)cc1)c1ccc2c(c1)N(Cc1ccc(F)cc1)C(=O)CS2 | inactive
73 | COc1ccc(Br)cc1C1CC(=O)Nc2c1c(C)nn2-c1nc(C)cc(C)n1 (configuration not stated) | inactive
74 | Cc1cccc(CC(=O)Nc2cccc(-c3cn4cccnc4n3)c2)c1 | inactive
75 | COc1cc(OC)c(NC(=O)c2nc(-c3ccncc3)no2)cc1Cl | inactive

Row | SMILES | Potency
76 | COc1cccc(Cn2c(CNS(=O)(=O)c3ccc(Cl)s3)nc3cccnc32)c1 | inactive
77 | COc1ccccc1CNC(=O)c1ccc(CS(=O)c2ccccc2Cl)o1 (configuration not stated) | inactive
78 | COc1cccc(CNCCSc2nnnn2C)c1OCc1ccccc1Cl | inactive
79 | CC(=O)Nc1cc(C(=O)NCc2ccc(F)cc2Cl)ccc1Sc1ccc(Cl)cc1 | inactive
80 | CC1CCN(S(=O)(=O)c2ccc3c(ccn3CCC(=O)NCc3ccc(N(C)C)cc3)c2)CC1 | inactive
81 | Cn1c(=O)c2c(nc(SCC(=O)Nc3ccc(F)cc3)n2Cc2ccccc2)n(C)c1=O | inactive
82 | COc1ccc(CN2C(=O)C(NC(=O)c3cccc(C)c3)(C(F)(F)F)N=C2c2ccccc2)cc1 (configuration not stated) | inactive
83 | COc1cccc(-c2nnc3n(CCc4ccccc4)c(=O)c4ccccc4n23)c1O | inactive
84 | COc1ccc(N2CCN(S(=O)(=O)c3ccc(-c4coc(C)n4)cc3)CC2)cc1 | inactive
85 | Cc1ccc(C)c(N2CCN(C(=O)Cn3ncc4c(=O)oc5ccc(C)cc5c43)CC2)c1 | inactive
86 | CCCn1c(NCc2ccccc2F)nc2ccccc21 | inactive
87 | O=C(O)c1ccc2c(c1)N(Cc1ccc(F)cc1)C(=O)c1ccccc1S2=O (configuration not stated) | inactive
88 | O=C(Nc1c(C(=O)N2CCN(c3ccc(F)cc3)CC2)oc2ccccc12)c1ccco1 | inactive
89 | COc1cccc(-c2nc(S(=O)(=O)c3ccc(C)cc3)c(NCc3ccccc3)o2)c1 | inactive
90 | COc1ccccc1CNCc1ccc(C(=O)O)s1 | inactive
91 | COc1ccc(Cc2nc3ccc(C(=O)NCc4ccccc4C)cc3o2)cc1 | inactive
92 | Cc1ccc(NC(=O)Nc2sc3nc4n(c(=O)c3c2C)CCC(C)CC4)c(Cl)c1 (configuration not stated) | inactive
93 | Cc1cccc(NC(=O)c2cc(S(=O)(=O)N3CCC4(CC3)OCCO4)ccc2F)c1 | inactive
94 | Cc1ccc(OCCSc2nc(C)c(Cc3ccccc3)c(=O)[nH]2)cc1 | inactive
95 | CCOC(=O)C1CCCN(C(=O)c2ccc3c(c2)sc2nc(-c4ccc(CC)cc4)cn23)C1 (configuration not stated) | inactive
96 | COc1cc(OC)cc(-c2nc3nc(C)c(CCC(=O)Nc4ccc(C)cc4)c(C)n3n2)c1 | inactive
97 | CCOc1cc(-c2nnc(SCC(=O)NC3CCCC3)nc2-c2ccc(OC)c(OCC)c2)ccc1OC | inactive
